Drawing on PubChem BioAssay (NCI), this text covers growth for 14 molecules.

Test systems include NCI-H23 lung; NCI-H226 lung; NCI-H322M lung; HOP-62 NSCLC; NCI-H460 lung; NCI-H522 lung; A549/ATCC NSCLC; 786-0 renal; COLO 205 colon; DU-145 prostate.
Assay in all cases: NCI-60 one-dose screen, 48 h (100 = growth as untreated, 0 = no growth, -100 = all killed)
Holding throughout (details): 10 µM

Each structure is given as a SMILES string. The panel holds about 83,000 compounds, 20% with a hit somewhere; the sample as a whole holds those more often.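 The test compound was applied at a single concentration to cells in 96-well plates for 48 hours, and percent growth was recorded.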 Values without a mark were called inactive. Activity calls are given as the source filed them. Rule for the calls: active = growth percent below 10; inactive = the rest.

On to `COc1ccc(-c2nn(-c3cccc(NC(=O)c4cccc(C(F)(F)F)c4)c3)cc2-c2ccncc2)cc1Cl`, for which the growth in the assay on NCI-H23 lung was 52%; in the assay with NCI-H226 lung, 52.1%; in the assay on NCI-H322M lung, 47.3%; in the assay on HOP-62 NSCLC, 41.9%; in the assay on NCI-H460 lung, 8.19% (active); in the assay with NCI-H522 lung, -20.1% (active). Besides, the growth with A549/ATCC NSCLC is 19.8%; in the assay on 786-0 renal, 17.1%; in the assay on COLO 205 colon, 17.3%; with DU-145 prostate, 50.5%.

As to `CCOC(=O)N1C/C(=C/c2ccc(F)cc2)C(=O)/C(=C/c2ccc(F)cc2)C1`, the growth in the assay with NCI-H23 lung was 12.2%; in the assay on NCI-H226 lung it was -18.7% (active); in the assay with NCI-H322M lung, 53.9%; with HOP-62 NSCLC, -12.9% (active); with NCI-H460 lung it was 3.07% (active); in the assay on NCI-H522 lung it was -52.4% (active). Moreover, the growth with A549/ATCC NSCLC is 22%; with 786-0 renal, -58.7% (active); in the assay on COLO 205 colon it was 2.88% (active); in the assay with DU-145 prostate it was -6.4% (active).

As to `COc1cc(-c2cc(/C=C/C(=O)c3ccc(N)cc3)[nH]n2)cc(OC)c1OC`, the growth in the assay on NCI-H23 lung was 24.6%; in the assay on NCI-H226 lung it was 51.8%; in the assay with NCI-H322M lung, 11.4%; in the assay with HOP-62 NSCLC it was 23.9%; in the assay with NCI-H460 lung it was -28.9% (active); with NCI-H522 lung, 10.8%. For the same molecule, the growth in the assay with A549/ATCC NSCLC was 1.29% (active); in the assay with 786-0 renal, -28.9% (active); in the assay with COLO 205 colon, -45% (active); with DU-145 prostate, 7.2% (active).

Regarding `Nc1nc(N=Nc2ccc(O)cc2)cc(=O)[nH]1`, the growth in the assay on NCI-H23 lung was 101%; in the assay on NCI-H226 lung it was 114%; in the assay with NCI-H322M lung, 104%; in the assay with HOP-62 NSCLC, 102%; with NCI-H460 lung, 107%; with NCI-H522 lung it was 112%. The growth in the assay with A549/ATCC NSCLC is 111%; in the assay on 786-0 renal it was 105%; in the assay with COLO 205 colon, 106%; with DU-145 prostate, 116%.

As to `COc1cc(Cc2cc(-c3ccc(Cl)cc3)n[nH]c2=O)ccc1O`, the growth in the assay with NCI-H23 lung is 83.5%; in the assay with NCI-H226 lung it was 224%; in the assay with NCI-H322M lung, 119%; with HOP-62 NSCLC it was 104%; in the assay with NCI-H460 lung, 74.2%; in the assay with NCI-H522 lung, 105%. Also, the growth was 58.6% in the assay on A549/ATCC NSCLC, 103% with 786-0 renal, 111% in the assay with COLO 205 colon and 128% in the assay with DU-145 prostate.

On to `O=C1/C(=C\c2cn(C(=O)c3ccc(Cl)cc3)c3ccccc23)c2ccccc2N1C(=O)c1ccc(Cl)cc1`, for which the growth with NCI-H23 lung was 83.2%; in the assay on NCI-H226 lung, 89.4%; in the assay with NCI-H322M lung it was 98.6%; with HOP-62 NSCLC, 61.4%; in the assay with NCI-H460 lung, 86%; in the assay with NCI-H522 lung, 6.02% (active). In addition, the growth was 63.3% with A549/ATCC NSCLC, 93.7% in the assay with 786-0 renal, 105% with COLO 205 colon and 85.1% with DU-145 prostate.

On to `C#Cc1ccc(-n2c(/C=C/c3ccc4ccccc4n3)nc3ncccc3c2=O)cc1`, for which the growth is -44.9% (active) in the assay on NCI-H23 lung; -81.9% (active) with NCI-H226 lung; -45.1% (active) in the assay on NCI-H322M lung; -34% (active) with HOP-62 NSCLC; -46.3% (active) in the assay with NCI-H460 lung; -73.9% (active) in the assay on NCI-H522 lung. In addition, the growth was -25.8% (active) with A549/ATCC NSCLC, 0.1% (active) with 786-0 renal, -94.9% (active) with COLO 205 colon and -37.6% (active) in the assay with DU-145 prostate.

As to `O=[N+]([O-])c1cccc(-c2ncc(-c3ccc(Cl)cc3Cl)[nH]2)c1`, the growth in the assay on NCI-H23 lung was 104%; in the assay with NCI-H226 lung, 80%; with NCI-H322M lung, 131%; in the assay with HOP-62 NSCLC, 45.8%; in the assay on NCI-H460 lung, 84.1%; with NCI-H522 lung it was -14% (active). For the same molecule, the growth in the assay with A549/ATCC NSCLC is 94.4%; in the assay with 786-0 renal it was 66.8%; in the assay on COLO 205 colon, 89.4%; in the assay with DU-145 prostate, 40%.

Regarding `COc1cc(-c2nc(Nc3nc4ccccc4s3)[nH]c(=O)c2C#N)cc(OC)c1O`, the growth in the assay with NCI-H23 lung was 105%; with NCI-H226 lung it was 102%; in the assay on NCI-H322M lung it was 124%; in the assay with HOP-62 NSCLC, 99.5%; with NCI-H460 lung, 105%; in the assay on NCI-H522 lung it was 97.2%. Further, the growth in the assay on A549/ATCC NSCLC is 106%; with 786-0 renal it was 101%; in the assay on COLO 205 colon it was 100%; in the assay with DU-145 prostate it was 113%.

In the case of `COc1ccc(-c2cc(-c3ccc(N(C)C)cc3)c(C#N)c(N3CCCC3)n2)cc1`, the growth in the assay on NCI-H23 lung was 93.6%; with NCI-H226 lung, 82.5%; in the assay on NCI-H322M lung, 92.3%; with HOP-62 NSCLC, 99.7%; in the assay with NCI-H460 lung, 69.9%; in the assay with NCI-H522 lung it was 69.4%. In addition, the growth in the assay on A549/ATCC NSCLC is 77.2%; in the assay with 786-0 renal it was 95.6%; in the assay with COLO 205 colon it was 65.9%; in the assay with DU-145 prostate, 86.8%.

As to `O=C(Nc1ccc(Cl)c([N+](=O)[O-])c1)Nc1nc2ccccc2s1`, the growth in the assay with NCI-H23 lung is 64.5%; in the assay on NCI-H226 lung, 86.4%; with NCI-H322M lung, 101%; with HOP-62 NSCLC, 90.1%; with NCI-H460 lung it was 82%; in the assay on NCI-H522 lung it was 36.1%. The growth in the assay on A549/ATCC NSCLC is 27.2%; with 786-0 renal it was 90.3%; in the assay on COLO 205 colon it was 108%; in the assay with DU-145 prostate it was 107%.

In the case of `O=C(O)CC(Cl)C(Cl)CC(=O)O` (stereo not given), the growth is 102% in the assay on NCI-H23 lung; 119% in the assay with NCI-H226 lung; 93.1% in the assay on NCI-H322M lung; 110% with HOP-62 NSCLC; 101% in the assay with NCI-H460 lung; 86.3% in the assay on NCI-H522 lung. Besides, the growth with A549/ATCC NSCLC is 94.6%; with 786-0 renal, 101%; in the assay with COLO 205 colon, 112%; with DU-145 prostate, 106%.

Take `C#Cc1ccc(-n2c(/C=C/c3ccc(Cl)c(F)c3)nc3ncccc3c2=O)cc1`: the growth in the assay on NCI-H23 lung is 18.3%; in the assay on NCI-H226 lung it was -74.5% (active); in the assay on NCI-H322M lung, -25% (active); with HOP-62 NSCLC, -57.6% (active); in the assay with NCI-H460 lung, -25.8% (active); in the assay with NCI-H522 lung it was -66.7% (active). Moreover, the growth in the assay with A549/ATCC NSCLC is -8.32% (active); in the assay with 786-0 renal, 7.88% (active); in the assay on COLO 205 colon, -90.2% (active); in the assay on DU-145 prostate, 3.49% (active).

`COc1ccc(/C=C/C(=O)Nc2ccc(-c3nc4ccc(OC)cc4s3)cc2)cc1`: the growth was 94.7% with NCI-H23 lung; 99.9% in the assay on NCI-H226 lung; 112% with NCI-H322M lung; 101% in the assay with HOP-62 NSCLC; 106% in the assay on NCI-H460 lung; 91.2% with NCI-H522 lung. For the same molecule, the growth in the assay with A549/ATCC NSCLC was 103%; in the assay with 786-0 renal it was 103%; in the assay with COLO 205 colon, 121%; with DU-145 prostate, 117%.
